# Bioassay records (PubChem BioAssay)
# ATXN viability – cell viability loss in ATXN counter-screen | S2 cells (HEK-293 line with an ATXN2-luciferase reporter) viability, CellTiter-Fluor protease fluorescence, 24 h | Potency, µM (top dose mostly 56.7 µM), hits mostly cytotoxic | 400,000 tested, 0.49% active; further: nearly all actives have a fitted effect of over 40% in size
# HepG2 viability – kills HepG2 cells in TGF-b inhibitor counter-screen | Potency, µM (doses to about 46.1 µM), inactives show top-dose activity change, negative = cytotoxicity, actives largely listed as cytotoxic | 410,000 tested, 0.76% active | AID 588856 | HepG2 CAGA-GFP viability, ATP luminescence, 18 h
#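 HepG2 CAGA-GFP cells (1000/well, DMEM with 1% FBS) received compound, then TGF-beta at 500 pg/mL final, and were incubated 18 hours at 37 degrees C. Viability was read by CellTiter-Glo luminescence. Media-only wells were set as complete cell-killing and DMSO as no toxicity.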
# KB-3-1 cytotox – KB-3-1 parental cell cytotoxicity. KB-3-1 viability, CellTiter-Glo ATP luminescence, 72 h. Potency, µM (top dose mostly 46.1 µM), hits mostly cytotoxic. AID 1347075. 400,000 tested, 1.4% active; further: on the % scale 0 is the no-effect control and ±100 the full control effect; nearly all actives have a fitted effect of over 60% in size
#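 Viability of parental KB-3-1 cells, measured by CellTiter-Glo luminescence, followed a 72 h incubation at 37 °C with pinned compounds in phenol-red-free DMEM containing 10% FBS.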
# ATXN2 expr inh – reduces ATXN2 reporter expression in HEK-293 cells; 360,000 tested, 0.72% active; Potency, µM (highest dose often 57 µM), for inactives: at the top dose activity change, negative = inhibition, usual class: inhibitors; HEK-293 ATXN2-luciferase reporter, luminescence, 24 h; further: on the % scale 0 is the no-effect control and ±100 the full control effect; nearly all actives have a fitted effect of over 55% in size
#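 qHTS (up to 57 uM final) was run with 24 h compound exposure of reporter cells at 37 °C. Each well was multiplexed: SteadyGlo luminescence measured ATXN2-luciferase expression after a fluorogenic Gly-Phe-AFC viability readout (25 uM final).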
# TGFb inhibitor – blocks TGF-b signaling | 410,000 tested, 1.2% active | Potency, µM (doses to about 46.1 µM), for inactives: at the top dose activity, negative = inhibition, actives largely listed as inhibitors | HepG2 CAGA-GFP TGF-b/SMAD3 reporter, GFP fluorescence, 18 h; TGF-beta stimulated, 500 pg/mL final; further: on the % scale 0 is the no-effect control and ±100 the full control effect; nearly all actives have a fitted effect of over 65% in size
#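 First, reporter cells (HEPG2 CAGA-GFP) rested 2 h at 37 degrees C. Next, compounds were pinned in and TGF-beta added to 500 pg/mL final. After 18 h, GFP was imaged per cell and summed per well.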
# KB-V1 MDR tox – KB-V1 MDR subline cytotoxicity | KB-V1 MDR cells viability, CellTiter-Glo, 72 h | 400,000 tested, 3.4% active | Potency, µM (doses to about 46.1 µM), hits mostly cytotoxic | AID 1347076; further: on the % scale 0 is the no-effect control and ±100 the full control effect; nearly all actives have a fitted effect of over 60% in size
#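 Luminescent ATP read-out (CellTiter-Glo, 10 min) measures survival of drug-selected KB-V1 MDR cells after 72 h, 37 degrees C compound exposure. Medium: phenol-red-free DMEM, 10% FBS. Values from fitted concentration-response curves.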
# An asterisk follows results filed as active; i = inactive; ? = inconclusive; / = no result given; ! = a repeat was not active; [ ] = another dose, or the depositor's remark. The list is not random: actives were taken first. Their share in the collection is about 5.9%. The call rests on the fitted dose curve; in most records, active means well fitted curve in the direction sought with a large enough effect; inconclusive means small, poorly fitted or top-dose-only effect, or another doubt; inactive means no such curve, though single readings can be large; an effect the other way counts as inactive or inconclusive. Potency means the concentration at half of the fitted maximal effect.
SMILES,ATXN viability,HepG2 viability,KB-3-1 cytotox,ATXN2 expr inh,TGFb inhibitor,KB-V1 MDR tox
CCOC(=O)c1[nH]c(C)c(CCC(=O)N2CCN(c3cc(Cl)ccc3C)CC2)c1C,?,-26.7%,i,-8.0%,11.2µM*,i
CCOC(=O)c1[nH]c2ccc(F)cc2c1NC(=O)CCN1CCOCC1,i,-22.8%,i,-27.0%[11.3 µM],5.9%,i
N#CCC1c2ccccc2CCN1C(=O)Nc1cccc(Cl)c1 (centres undefined),i,-13.9%,i,4.2%,-7.0%,16.4µM*
O=S(=O)(c1ccc(F)cc1)n1ccc(-c2cccc(OCc3c(F)cccc3Cl)c2)n1,?,-5.6%,?,1.3%,-14.9%,20.6µM*
CCCOc1c(Cl)cc(C(=O)N(Cc2cccc(OC)c2)C2CCS(=O)(=O)C2)cc1Cl (centres undefined),/,-0.6%,i,/,?,i
Cc1cccnc1-c1cccc2c1OC(CNC(=O)C1CCCc3c1[nH]c1ccccc31)C2 (centres undefined),i,/,/,/,/,/
CCN(CC(=O)Nc1c(C(=O)OC)[nH]c2ccc(C)cc12)c1ccc2c(c1)OCO2,?,-23.4%,i,-19.5%,-22.5%,7.31µM*
Cc1cc(NC(=O)CSc2nc3c([nH]c4ccccc43)c(=O)n2-c2cccc(Cl)c2)no1,i,1.5%,i,-3.8%,-6.4%,i
Cc1ccc(C#CC[N+]2(CC#Cc3ccc(C)cc3)CCCCC2)cc1,?,-42.1%,?,?,20µM*,i
CC(=O)c1c(C)[nH]c(C(=O)N2CCN(c3cc(Cl)ccc3C)CC2)c1C,i,-31.6%,4.61µM*,27.1%,0.0%,i
Cc1cc(C)n(-c2nc3ccccc3c(=O)n2OCC(=O)OCc2ccccc2)n1,?,-12.2%,23.1µM*,?,-26.9%,i
CCCn1c(Nc2nc3ccccc3n2C)nc2ccccc21,?,7.08µM*,?,?,-7.4%,?
O=C1OCC2=C1C(c1ccc(F)cc1)c1cc3c(cc1N2)OCCO3 (centres undefined),i,6.3%,0.164µM*,-3.9%,?,0.0326µM*
Cc1nn(-c2ccccc2)c(-n2cccc2)c1C(=O)NCCCN1CCN(c2ccccc2F)CC1,i,-32.5%,i,-21.0%,?,i
CCOc1cccc(-c2c(C(=O)N/N=C/c3sccc3C)nnn2-c2nonc2N)c1,i,4.47µM*,i,/,10µM*,i
O=C(O)C1C(C(=O)O)C1(c1ccccc1)c1ccccc1 (centres undefined),i,-27.5%,i,3.6%,-17.5%,i
CSc1ccc(COC(=O)c2cc([N+](=O)[O-])ccc2N2CCOCC2)cc1,i,-11.0%,0.146µM*,-7.4%,?,0.411µM*
COc1cccc(CNc2ncnc3ccc(-c4c(C)noc4C)cc23)c1,i,-33.0%,i,69.5%,?,?
CC1CCN(C(=O)Cn2cc(SCC(=O)NCc3ccccc3Cl)c3ccccc32)CC1,/,-11.4%,/,/,0.0%,/
CCCCc1c(-c2ccc(OC)cc2)ncn1CCc1ccccc1OC,/,/,?,?,/,14.6µM*
CCCc1nc2ccc(Br)cn2c1Cc1ccccc1OC,22.4µM*,-48.7%,?,?,15.8µM*,i
Cc1nc2cc(NCc3nc4ccccc4n3Cc3ccccc3)ccc2n1C,?,-43.5%,i,47.9%,?,10.3µM*
COc1ccc(OCC(=O)N2CCN(c3nnc(-c4ccc(C)cc4)c4ccccc34)CC2)cc1,?,3.0%,?,?,-27.0%,5.17µM*
O=C(Nc1ccc(Cl)cn1)c1ccc(-c2cc(Cl)ccc2Cl)o1,?,6.3%,i,-11.1%,1.1%,?
COc1cc(N=Nc2cccc(S(N)(=O)=O)c2)c2ccccc2c1N,/,-29.5%,23.1µM*,25.0%,0.0%,i
SMILES,ATXN viability,HepG2 viability,KB-3-1 cytotox,ATXN2 expr inh,TGFb inhibitor,KB-V1 MDR tox
C[C@@H]1CN([C@H](C)CO)C(=O)Cc2cc(NC(=O)Nc3ccccc3)ccc2O[C@@H]1CN(C)Cc1ccc2c(c1)OCO2,?,17.8µM*,?,?,15.8µM*,i
Nc1ccc(-c2cnc(N)c(C(=O)c3cccnc3)n2)cn1,?,-19.2%,?,?,7.94µM*,i
O=C(C1CCCC1)N1CCC(CO)(Cc2ccccc2Cl)CC1,i,3.0%,i,-23.1%[11.3 µM],-11.0%,?
CCOC(=O)c1ccccc1NC(=O)c1c(-c2ccccc2)noc1C,i,-28.8%,?,-19.4%,5.3%,?
Cc1[nH]c2ccccc2c1C(=O)Cn1c(=O)oc2ccccc21,?,-13.2%,i,-13.0%,-30.7%,16.4µM*
Cc1ccc(CCNC(=O)Cn2c(-c3cccs3)cc3ccccc32)cc1,i,-15.9%,i,-4.6%,1.0%,i
Cc1ccccc1NC(=O)c1cccc(OCc2c(C)noc2C)c1,i,-2.8%,i,4.9%,?,i
CC(/C=N/NC(=O)c1cc(-c2ccc(C)s2)[nH]n1)=C\c1ccccc1,?,-59.1%,20.6µM*,-21.2%,?,?
COc1cccc(Oc2coc3cc(OC(=O)N4CCOCC4)ccc3c2=O)c1,i,-8.5%,i,-0.7%,-12.7%,?
CC(C)C[C@@H](COCc1cccc(Cl)c1)N1CCN(C(=O)c2cccc(C(F)(F)F)c2)CCC1=O,?,/,i,-38.9%,/,?
COc1ccc(OC)c(Nc2ncnc3sccc23)c1,i,19.1%,i,/,-0.3%,i
CCN(CC)S(=O)(=O)c1cccc(C(=O)NCc2ccccc2)c1,i,3.0%,i,-10.1%,21.3%,i
Cc1ccc(N(C)S(=O)(=O)c2ccc3[nH]c4c(c3c2)CCCC4)cc1,?,-28.4%,i,-37.7%,?,18.4µM*
Fc1ccc(CCNC(=S)Nc2ccc(F)cc2)cc1,i,-3.5%,i,25.0%,21.8%,?
Cc1nn(C(=O)c2ccccc2)c(C)c1Sc1ccc(Cl)cc1,28.2µM*,-50.4%,?,25.1µM*,?,7.31µM*
NC(=O)c1sc(=S)n(-c2ccc(Br)cc2)c1N,i,-24.9%,i,-13.7%,11.2µM*,i
